Data from PubChem BioAssay AID1159580 (chemical genetic matrix, 2015).
Values joined by “and” are separate entries in the source; they are usually repeats but may differ in a detail not shown here. Equal entries are not always repeated. Hit rate of the full screen: of about 5,500 compounds, about 2,000 (36%) were called active. Roughly 18% stayed inconclusive and do not appear here. Cut-off read from the data, not from the text of the source: active = normalized growth mostly below about 0.91 (no sharp cut-off); inconclusive = no clear call, values can overlap the other calls; inactive = mostly above about 0.92. Some of the results follow.

Test: chemical genetic growth profiling, strain panel (AID 1159580);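 note: tested at 20 µM; growth read once vehicle control cultures reached saturation at 30 °C; 1 = growth at the plate median or of vehicle wells; lower values mean less growth of the strain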
Details: S. cerevisiae deletion strains, growth OD

Measured: normalized growth

CCn1cc(C(=O)O)c(=O)c2cnc(N3CCNCC3)nc21
inactive: locus YAL021C, strain ccr4, hits give low values 1.02 | locus YAL026C, strain drs2, hits give low values 1.03 | locus YAL030W, strain snc1, hits give low values 1.03 | locus YBL061C, strain skt5, hits give low values 1.04 | locus YBR009C, strain hhf1, hits give low values 1.02 | locus YBR021W, strain FUR4, hits give low values 0.997 | locus YBR023C, strain chs3, hits give low values 1.03 | locus YBR171W, strain sec66, hits give low values 1.04 | locus YBR229C, strain ROT2, hits give low values 0.98 | locus YBR231C, strain swc5, hits give low values 0.998 | locus YBR279W, strain paf1, hits give low values 1.01 | locus YCL011C, strain gbp2, hits give low values 1.04 | locus YCL016C, strain dcc1, hits give low values 1.01 | locus YCL029C, strain bik1, hits give low values 0.987 | locus YCL069W, strain vba3, hits give low values 1.02 | locus YCR088W, strain abp1, hits give low values 1.02 | locus YDL005C, strain med2, hits give low values 1 | locus YDL035C, strain GPR1, hits give low values 1.01 | locus YDL040C, strain nat1, hits give low values 1 | locus YDL074C, strain BRE1, hits give low values 1.06 | locus YDL101C, strain DUN1, hits give low values 0.994 | locus YDL134C, strain PPH21, hits give low values 0.986 | locus YDL185W, strain tfp1, hits give low values 0.985 | locus YDL192W, strain arf1, hits give low values 0.985 | locus YDR001C, strain nth1, hits give low values 1.01 | locus YDR069C, strain doa4, hits give low values 1.02 | locus YDR101C, strain arx1, hits give low values 1.01 | locus YDR137W, strain rgp1, hits give low values 1 | locus YDR159W, strain sac3, hits give low values 0.945 | locus YDR162C, strain NBP2, hits give low values 0.992 | locus YDR195W, strain ref2 0.975 | locus YDR297W, strain sur2, hits give low values 1 | locus YDR318W, strain mcm21, hits give low values 1.01 | locus YDR334W, strain swr1, hits give low values 1.02 | locus YDR335W, strain msn5, hits give low values 1.01 | locus YDR388W, hits give low values 0.993 | locus YDR392W, strain spt3, hits give low values 0.959 | locus YDR502C, strain sam2, hits give low values 1 | locus YEL003W, strain gim4, hits give low values 1.02 | locus YEL037C, strain rad23, hits give low values 1.01 | locus YEL061C, strain CIN8 (second series), hits give low values 1 | locus YEL061C, strain CIN8, hits give low values 0.995 | locus YER015W, strain faa2, hits give low values 1.02 | locus YER016W, strain bim1, hits give low values 1.02 | locus YER110C, hits give low values 0.987 | locus YER111C, strain swi4, hits give low values 1.02 | locus YER155C, strain BEM2 (second series), hits give low values 0.981 | locus YER155C, strain BEM2, hits give low values 0.983 | locus YER167W, strain BCK2, hits give low values 0.987 | locus YFR010W, strain ubp6, hits give low values 1 | locus YGL078C, strain dbp3, hits give low values 1 | locus YGL086W, strain mad1, hits give low values 1.01 | locus YGL167C, strain pmr1, hits give low values 1.01 | locus YGL173C, strain kem1, hits give low values 1 | locus YGL227W, strain vid30, hits give low values 1.01 | locus YGL240W, strain doc1, hits give low values 0.988 | locus YGL248W, strain PDE1, hits give low values 1 | locus YGL253W, strain hxk2, hits give low values 1.04 | locus YGR078C, strain PAC10, hits give low values 1.05 | locus YGR135W, strain pre9, hits give low values 0.963 | locus YGR252W, strain gcn5, hits give low values 1 | locus YHR013C, strain ard1, hits give low values 1.04 | locus YHR027C, strain rpn1, hits give low values 1.01 | locus YHR030C, strain SLT2, hits give low values 0.983 and 1.06 | locus YHR079C, strain IRE1 (second series), hits give low values 0.992 | locus YHR079C, strain IRE1, hits give low values 1.03 | locus YHR094C, strain hxt1, hits give low values 0.984 | locus YHR129C, strain ARP1, hits give low values 0.986 | locus YHR142W, strain chs7, hits give low values 1.04 | locus YHR200W, strain rpn10, hits give low values 0.988 | locus YIL066C, strain RNR3, hits give low values 1.01 | locus YIL073C, strain SPO22, hits give low values 0.961 | locus YIL125W, strain kgd1, hits give low values 0.993 | locus YIR030C, strain dcg1, hits give low values 0.986 | locus YJL092W, strain hpr5, hits give low values 1.02 | locus YJL095W, strain BCK1 (second series), hits give low values 1 | locus YJL095W, strain BCK1, hits give low values 1.03 and 1.04 | locus YJL115W, strain asf1, hits give low values 1 | locus YJL129C, strain trk1, hits give low values 1.04 | locus YJL134W, strain LCB3, hits give low values 0.983 | locus YJL154C, strain vps35, hits give low values 1.03 | locus YJL164C, strain tpk1, hits give low values 1.05 | locus YJL166W, strain qcr8, hits give low values 1.02 | locus YJL168C, strain set2, hits give low values 0.99 | locus YJL187C, strain SWE1 (second series), hits give low values 1.02 | locus YJL187C, strain SWE1, hits give low values 1.02 | locus YJR043C, strain POL32, hits give low values 1 | locus YJR066W, strain TOR1, hits give low values 1
